Among all 310,000 compounds or so, about 14,000 (4.5%) showed an effect of 50% or more. The effect is printed as a negative number. Many of the other results were omitted from the sample, so strong results are more common in it than they were.
Each compound was assayed against human ether-à-go-go-related gene (hERG) potassium channel (human, UniProt Q12809) (assay: primary screen, population patch clamp on CHO cells stably expressing hERG; higher = less effect of the substance).
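Further: peak tail current of the secondary pulse compared with the same well before compound.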

Sequence of human ether-à-go-go-related gene (hERG) potassium channel (Q12809 whole entry, looked up): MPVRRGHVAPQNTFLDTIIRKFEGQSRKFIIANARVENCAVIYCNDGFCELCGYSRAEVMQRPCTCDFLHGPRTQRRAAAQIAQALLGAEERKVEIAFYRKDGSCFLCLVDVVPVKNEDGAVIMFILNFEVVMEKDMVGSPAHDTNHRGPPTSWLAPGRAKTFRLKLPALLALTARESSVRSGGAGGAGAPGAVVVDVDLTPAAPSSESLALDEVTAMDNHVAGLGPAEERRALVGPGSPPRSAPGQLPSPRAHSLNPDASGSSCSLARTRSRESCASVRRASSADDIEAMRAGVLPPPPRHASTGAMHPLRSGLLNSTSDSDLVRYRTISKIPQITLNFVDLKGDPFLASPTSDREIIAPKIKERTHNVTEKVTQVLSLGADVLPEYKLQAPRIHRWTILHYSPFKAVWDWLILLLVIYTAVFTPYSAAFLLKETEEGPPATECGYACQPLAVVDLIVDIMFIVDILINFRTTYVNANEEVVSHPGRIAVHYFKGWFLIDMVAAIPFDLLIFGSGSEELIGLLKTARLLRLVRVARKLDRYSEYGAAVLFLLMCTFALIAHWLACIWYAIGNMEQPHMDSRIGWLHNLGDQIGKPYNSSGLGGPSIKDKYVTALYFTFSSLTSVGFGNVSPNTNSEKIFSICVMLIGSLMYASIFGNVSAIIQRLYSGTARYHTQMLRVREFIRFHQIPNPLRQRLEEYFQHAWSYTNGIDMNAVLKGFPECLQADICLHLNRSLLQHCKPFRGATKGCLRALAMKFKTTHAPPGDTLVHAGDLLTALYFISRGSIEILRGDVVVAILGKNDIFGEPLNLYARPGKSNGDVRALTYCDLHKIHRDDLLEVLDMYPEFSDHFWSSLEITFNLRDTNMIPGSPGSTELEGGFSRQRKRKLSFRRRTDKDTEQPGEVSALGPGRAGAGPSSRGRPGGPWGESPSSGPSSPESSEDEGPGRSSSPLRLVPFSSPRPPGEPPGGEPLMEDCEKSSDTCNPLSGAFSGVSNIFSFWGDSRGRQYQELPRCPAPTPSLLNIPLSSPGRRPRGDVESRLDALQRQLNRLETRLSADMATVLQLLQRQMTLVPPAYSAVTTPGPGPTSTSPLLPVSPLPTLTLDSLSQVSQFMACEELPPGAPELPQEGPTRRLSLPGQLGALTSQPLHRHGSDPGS

| Structure (SMILES) | hERG current change (%, negative = inhibition) at 10uM [%] |
| --- | --- |
| Cc1ccc(-c2nnc3sc(-c4ccncc4)nn23)cc1 | -41.4 |
| Cn1cnnc1SCC(=O)Nc1cccc(S(=O)(=O)N2CCCCCC2)c1 | -17.4 |
| CCOC(=O)c1cc(CC)sc1NC(=O)CN1CCN(C(=O)c2ccco2)CC1 | -67.2 |
| O=C(NCCc1ccccc1)c1ccccc1SCC(=O)N1CCCC1 | -51.3 |
| CCn1nc(C)c(CN2CCC(n3nccc3NC(=O)Cc3ccccc3)CC2)c1C | 6.57 |
| CC(NC(=O)CCNC(=O)c1ccccc1Cl)c1ccc(-n2ccnc2)cc1 (centres unmarked) | -17.8 |
| Cc1ccc(OCCC(=O)OCC(=O)c2c(N)n(C)c(=O)n(C)c2=O)cc1 | -58.3 |
| Cc1ccc(NC(=O)C(Cc2ccccc2)n2cccc2)cc1 (centres unmarked) | 3.37 |
| CCCNC(=O)CS(=O)Cc1nc(-c2ccccc2C)oc1C (centres unmarked) | 6.71 |
| CC1CCN(CC(O)Cn2c3ccccc3c3ccccc32)CC1 (centres unmarked) | -54 |
| O=C(N/N=C/c1ccc(-c2cccc(C(F)(F)F)c2)o1)c1ccccc1Br | 3.21 |
| CCn1c(SCC(=O)Nc2ccccc2OC)nc2ccccc2c1=O | -11.9 |
| Br.CCS(=O)CCSC(=N)N (centres unmarked) | 19.2 |
| Cc1ccc(S(=O)(=O)N2c3ccccc3OCC2C(C)(C)C)cc1 (centres unmarked) | 4.08 |
| Cc1ccc2c(CN3CCN(S(=O)(=O)c4ccccc4C(F)(F)F)CC3)cc(=O)oc2c1C | -5.49 |
| Cc1noc(C)c1C(=O)Nc1nc(-c2ccccc2Cl)cs1 | -0.869 |
| CCc1nn(CC(=O)NCCCN2CCc3ccccc3C2)c(=O)c2cc3sccc3n12 | -70.2 |
| COc1ccc(C)cc1S(=O)(=O)N1CCCC(C(=O)NC2CC2)C1 (centres unmarked) | -0.49 |
| Cc1ccc(-c2nn(-c3ccc(F)cc3)cc2C(=O)N2CCN(C3CCS(=O)(=O)C3)CC2)cc1 (centres unmarked) | -61.6 |
| CN(C)C(=O)Oc1cccc(OCc2n(C)c3ccccc3[n+]2C)c1.[Cl-] | 14.7 |
| CCC(CC)C(=O)NC12CC3CC(CC(C3)C1)C2 | 5.15 |
| COc1ccc(CCNC(=O)Cn2nc(C)n3nc(-c4ccccc4)cc3c2=O)cc1OC | 2 |
| COc1ccc(-c2nnc(SCc3nc4ccccc4s3)n2C(C)C)cc1 | -67.7 |

| Structure (SMILES) | hERG current change (%, negative = inhibition) at 10uM [%] |
| --- | --- |
| COCCNC(=O)C1CCN(C(=O)C2CC(=O)N(c3ccc(C)cc3)C2)CC1 (centres unmarked) | 7.39 |
| Cc1cccc2cc(CN(CCCN(C)C)C(=S)NCCc3ccccc3)c(=O)[nH]c12 | -72 |
| C=CCn1c(COc2ccccc2F)nnc1SCC(=O)N1CC(=O)Nc2ccccc21 | -22.6 |
| CCN(C(=O)CSc1nc2ccccc2n1CC)C1CCS(=O)(=O)C1 (centres unmarked) | 0.264 |
| O=C(Nc1ccc2c(c1)OCO2)C1Cc2ccccc2CN1S(=O)(=O)c1cccs1 (centres unmarked) | 4.05 |
| CCN(CC)CCCNC(=O)c1cn(C)c2ccc(S(=O)(=O)N(C)C3CCCCC3)cc2c1=O | -24.8 |
| Cc1ccc(NC2c3ncccc3C(=O)N2C2CCCCC2)cc1 (centres unmarked) | 5.93 |
| O=C(CNS(=O)(=O)c1ccc(Br)cc1)N1CCN(c2ccc(F)cc2)CC1 | -56.5 |
| COc1ccccc1NC(=O)CN1CCN(CC(=O)Nc2ccc(C)c(F)c2)CC1 | -70 |
| CCn1cc(C(=O)N2CCN(c3ccccn3)CC2)c2cc(OC)c(OC)cc2c1=O | -14.4 |
| O=C(CNC(=O)c1sc2ccccc2c1Cl)OCc1ccccc1 | 3.28 |
| Fc1cccc(CN2CCC(Cc3ccccc3)CC2)c1 | 5.12 |
| COc1ccccc1C(=O)NCCC(=O)NCc1ccccn1 | -2.66 |
| Cc1nc2c(-c3ccc(F)cc3)c(C)nn2c(C)c1CCC(=O)Nc1ccccc1 | 0.666 |
| CS(=O)(=O)N(Cc1ccccc1)c1ccccc1C(=O)N1CCN(c2ccccc2)CC1 | -46.6 |
| CCOc1ccccc1Nc1ccnc2cc(Cl)ccc12 | -57.2 |
| COc1cccc(C(=O)/C=C/c2ccc(N3CCCCC3)c([N+](=O)[O-])c2)c1 | -3.01 |
| CCOC(=O)N1CCC(NC(=O)c2cccc3c2C(=O)N(Cc2cccnc2)C3)CC1 | -13.9 |
| Cc1cccc(NC(=O)N2CCCC2)c1 | 12.4 |
| CCN(C(=O)CSc1nc2ccccc2c(=O)n1C(C)COC)C1CCS(=O)(=O)C1 (centres unmarked) | -22.8 |
| CS(=O)(=O)N1N=C(c2ccccc2)CC1c1ccc2c(c1)OCO2 (centres unmarked) | 13.9 |
| CCn1cc(CN2CCC(C(=O)Nc3cccc(-c4cccc(OC)c4)c3)CC2)cn1 | -49.8 |
| COc1ccc2c(c1)nc(SCC(C)O)n2C (centres unmarked) | 18 |

| Structure (SMILES) | hERG current change (%, negative = inhibition) at 10uM [%] |
| --- | --- |
| O=C(c1ccc(COc2ccc3ccccc3c2)o1)N1N=C(C(F)F)CC1(O)C(F)F (centres unmarked) | -2.62 |
| O=C1C=C(c2ccccc2)C[C@H](c2cccs2)[C@H]1n1cnc([N+](=O)[O-])c1 | -18.8 |
| O=C(CSCc1ccc(Cl)cc1)N1CCN(Cc2ccc3c(c2)OCO3)CC1 | -48.2 |
| COc1ccc(CN2CCC(C(=O)c3cccc(Cl)c3)CC2)cc1 | -78.7 |
| O=C(CN1CCCC1)Nc1ccc(F)cc1 | 23.3 |
| Cc1ccc(N(Cc2cc(=O)[nH]c3ccccc23)C(=O)c2ccco2)cc1 | -34.4 |
| CC(=O)c1c(C)[nH]c(C(=O)OCc2ccccc2)c1C | -3.71 |
| Cc1cccn2c(=O)c(/C=C(\C#N)C(N)=O)c(N3CCCCCC3)nc12 | -13.2 |
| CC(NC(=O)c1ccc(C#N)cc1)C1CC2CCC1C2 (centres unmarked) | -58.8 |
| CC(=O)n1cc([C@@H]2C=C(C(=O)N3CCN(Cc4ccccc4)CC3)O[C@H](OCc3ccc(CO)cc3)C2)c2ccccc21 | -10.1 |
| COc1cccc(N2C(=O)CC(N3CCN(C(=O)c4ccco4)CC3)C2=O)c1 (centres unmarked) | 9.29 |
| CCCCOc1ccc(N2CC(C(=O)NCc3ccco3)CC2=O)cc1 (centres unmarked) | -14.5 |
| COc1ccc(S(=O)(=O)NCC(c2ccco2)N2CCOCC2)cc1 (centres unmarked) | -19.1 |
| O=C(NCCc1csc(-c2cccc(F)c2)n1)c1ccco1 | -4.61 |
| NC(=O)CC(NC(=O)c1ccccc1)c1ccc(NC2CCN(Cc3ccccc3)CC2)c([N+](=O)[O-])c1 (centres unmarked) | 1.08 |
| O=C(CCc1nnc(C2CCCCC2)o1)N1CCN(Cc2ccccc2)CC1 | 5.53 |
| O=C(NC1CCN(Cc2ccccc2)CC1)C1CCN(S(=O)(=O)c2ccccc2)CC1 | -28.8 |
| CC(C)N1CCN(Cc2cccn2-c2nccs2)CC1CCO (centres unmarked) | 10.2 |
| COC(=O)c1ccc(COc2ccccc2/C=C/C(=O)c2ccc(OCC(=O)O)cc2)cc1 | 3.76 |
| O=C(CC12CC3CC(CC(C3)C1)C2)Nc1cccc2ncccc12 | -23 |
| C=CCOc1c(CNc2ccc(S(N)(=O)=O)cc2)cccc1OC | 2.97 |
| CC(=O)c1ccc(OCC(O)CN2CCN(Cc3ccccc3)CC2)cc1.Cl (centres unmarked) | -48.2 |
| OCCC1CN(Cc2ccc(F)cc2)CCN1CCc1ccccc1 (centres unmarked) | -74.2 |

| Structure (SMILES) | hERG current change (%, negative = inhibition) at 10uM [%] |
| --- | --- |
| NNC(=O)CNc1cccc(Cl)c1 | 15.4 |
| COC(=O)c1c(C)oc2ccc(NS(=O)(=O)c3cccs3)cc12 | -2.42 |
| O=C(c1cn(-c2ccccc2)nc1-c1ccc(F)cc1)N1CCCCC1 | -10.6 |
| CNC(=S)Nc1cc(C(=O)N2CCCC2)ccc1N1CCCC1 | 28.1 |
| COc1ccc(CCNC(=O)c2cnc3n(c2=O)CCS3)cc1OC | -5.87 |
| Cc1cccc(NS(=O)(=O)c2cccc(C(=O)NCC(C)(C)N3CCOCC3)c2)c1 | 4.99 |
| Br.Cc1ccc(S(=O)(=O)CCSC(=N)N)cc1 | 13.1 |
| CCS(=O)(=O)N1N=C(c2cccc(NS(C)(=O)=O)c2)CC1c1ccccc1 (centres unmarked) | -16.9 |
| CC1=CC(C)[C@@H]2COC(c3ccc(O)cc3)[C@H]1C2C (some centres unmarked) | 4.96 |
| Cc1ccc(C)c(CN2C(=O)CSc3ccc(C(=O)N4CCCC4)cc32)c1 | -17 |
| CCCc1nc2ccccc2c(=O)n1-c1ccc(C(=O)OCC)cc1 | 13.5 |
| O=C(CSc1nccc(=O)[nH]1)Nc1ccc2c(c1)OCCO2 | 51.6 |
| CCC1CCCCN1C(=O)CSc1nc(C)cc(C)n1 (centres unmarked) | -12.8 |
| COc1cc(/C=N/NC(=O)c2ccoc2C)ccc1OCCN1CCCCC1 | -31.6 |
| O=C(CCN1C(=O)/C(=C/c2ccco2)SC1=S)Nc1ccc(C(=O)O)c(O)c1 | 25.1 |
| COc1ccc(CCNC(=O)CSCc2ccc([N+](=O)[O-])cc2)cc1OC | -37.5 |
| CCN1CCN(c2ccc(S(=O)(=O)N3CCCCC3)cc2NC(=O)c2ccccc2)CC1 | -46 |
| C=CCNCCCCOc1ccc(Br)cc1C.O=C(O)C(=O)O | -41 |
| Cn1c(=O)c2c(ncn2C)n(C)c1=O | 10.1 |
| CCn1cc(CN2CCCC(C(=O)Nc3ccc(-c4nc5ccccc5[nH]4)cc3)C2)c(C)n1 (centres unmarked) | -21 |

From publication PMC4336329 (PLoS ONE, 2015)
